# Mcl1 Noxa PPI: Mcl-1/Noxa interaction inhibition; Q07820; TR-FRET Mcl-1/Noxa peptide binding, 2 h; inhibition, % at 21.7 µM; actives 1.5% (n = 220,000); AID 1022;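 active means compounds that cut the protein-peptide binding signal by more than 50% relative to plate controls in a single-dose test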;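 further: His-tagged Mcl-1 with rhodamine Noxa BH3 peptide and terbium anti-His antibody; 0% = Mcl-1 plus Noxa peptide wells and 100% = peptide-only wells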
# 14-3-3 Bad inh: disrupts binding of bovine 14-3-3 zeta to phospho-Bad peptide; actives 0.71% (n = 220,000); TR-FRET 14-3-3zeta/Dy647-pBad peptide displacement, 1 h; inhibition, % at 21.7 µM; AID 781;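 active means inhibition above about 70%, limit read from the data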;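 further: 0% = full 14-3-3 plus peptide FRET controls and 100% = background without 14-3-3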
# eIF4E 4G PPI: blocks eIF4E binding to eIF4G. P63073+Q04637. TR-FRET eIF4E-eIF4GI(517-606) binding, 2 h. inhibition, % at 21.7 µM. actives 0.37% (n = 220,000). AID 782;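 further: 0% = full FRET control wells and 100% = background wells lacking eIF4GI fragment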
# NCF1 inh: p47phox (human) inhibition | AID 1274 | p47phox/p22phox peptide binding, fluorescence polarization, 2 h | inhibition, % at 24.7 µM | P14598 | actives 0.53% (n = 220,000);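 further: 0% = p47phox with labelled peptide and 100% = labelled peptide alone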
# Mcl-1 Bim block: inhibitors of Bim-Mcl-1 interaction, human; Q07820; AID 1009; actives 0.1% (n = 190,000); inhibition, % at 10 µM; Bead-based flow cytometry, Bim peptide-Mcl-1 binding; in the data active means inhibition above about 40%;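 further: 0% = no compound tracer wells and 100% = peptide blocker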
# Mcl1 Bid PPI: Mcl-1/Bid interaction inhibition; Q07820; inhibition, % at 21.7 µM; TR-FRET Mcl-1/Bid-Dy647 peptide binding, 1536-well; actives 0.97% (n = 220,000); AID 1021;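 active means compounds that cut the binding signal by more than half at the single screening dose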;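 further: His-tagged Mcl-1 with europium anti-His antibody binding Bid BH3 peptide; 0% = Mcl-1 plus peptide wells and 100% = peptide-only wells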
# The depositor's hits bear a star; · = no result shown; [ ] = remark or other dose. Only some compounds are listed: those with a hit (about 3.4% of all), similar ones and a draw of the others.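 How the source made its calls, unless noted: active means inhibition above about 30% (limit read from the data); inactive means the rest.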
SMILES,Mcl1 Noxa PPI,14-3-3 Bad inh,eIF4E 4G PPI,NCF1 inh,Mcl-1 Bim block,Mcl1 Bid PPI
N#C/C(=C(/O)CSc1nnc(Cc2cccs2)n1C1CCCCC1)c1nc2ccccc2[nH]1,52*,-18,-18,-12,7,-65
O=[N+]([O-])c1ccc(O)c(C(C#Cc2ccccc2)N2CCOCC2)c1 (stereo not given),-2,3,-3,-19,·,-24
COC(=O)c1c(C)[nH]c(-c2csc(N)n2)c1C,23,4,-2,-8,0,-33
COc1ccc2c(=O)c3c(=O)n(-c4ccc(C)cc4)c(-c4ccccc4)nc3oc2c1,81*,12,-2,-8,·,48
Cc1ccccc1NC(=O)Cn1c(O)c(N=NC(=O)c2ccccc2O)c2ccccc21,-11,92*[fluorescence artefact?],17,50*,0,66*
CCOc1cc(/C=N/NC(N)=O)ccc1OCC(=O)Nc1ccc(C)c(C)c1,17,15,-6,-65,3,-3
Cc1ccccc1NC(=O)C1CCN(c2cnccn2)CC1,11,-2,4,-18,-3,-7
N#Cc1nc(COc2ccc(Br)cc2)oc1N1CCN(Cc2ccccc2)CC1,8,7,5,-32,-6,-26
O=c1oc(-c2ccccc2)nc2sc3c(c12)CCC3,60*,-10,10,-2,0,-25
Cc1ccc(S(=O)(=O)N2CCC(=O)N(C(COCc3ccc(C(F)(F)F)cc3)Cc3ccccc3)CC2)cc1 (stereo not given),-5,82*,1,7,0,-3
Cc1nc(NC(=O)c2ccccc2)sc1-c1csc(Nc2ccc(Cl)cc2)n1,-16,70*,-3,-22,-2,-11
O=C(NCc1cn(-c2ccccc2)nc1-c1ccccc1)c1cc([N+](=O)[O-])cc([N+](=O)[O-])c1,-2,96*,-7,-28,-4,-15
CCC(C(=O)NC(C)CCc1ccco1)n1nc(C)n2c(cc3occc32)c1=O (stereo not given),-7,13,50*,-3,-6,-21
CCOC(=O)N1CCN(Cc2c(F)cccc2Cl)CC1,16,60,9,-5,0,1
CC(=O)N1CC2(NC(=O)c3ccccc3N2)c2ccccc21 (stereo not given),17,-2,-1,-6,0,4
Cc1c(S(=O)(=O)c2ccccn2)c(N)n(Cc2cccc(Cl)c2)c1C,25,8,73*,-34,·,6
Cn1c(-c2cccc(Br)c2)n[nH]c1=O,16,-3,2,-6,0,-10
CCS(=O)(=O)N1Cc2ccccc2CC1C(=O)OCC(=O)N(C(C)C)C(C)C (stereo not given),70*,-16,-7,-16,0,-25
CCC1CCCCN1C(=S)Nc1cccc(S(=O)(=O)N(C)C)c1 (stereo not given),12,-2,2,-17,-2,-42
CC(=O)Nc1nc(C)cs1,-14,-9,6,-15,-2,-20
O=C(O)c1ccc(N2C(=O)/C(=C/C=C/c3ccccc3)SC2=S)cc1,1,-8,1,-4,-2,-56
S=c1[nH]nc(-c2ccco2)n1/N=C/c1ccc(Cl)cc1Cl,33,16,49*,0,3,-22
Cc1ccc(C)c(N(CC(=O)NC2CCCC2)C(=O)c2cc3cc4cc(C)ccc4nc3s2)c1,19,-2,2,0,0,-15
Cc1ccc2nc(C)c(C(=O)O)cc2c1,0,-5,-3,-7,-1,-5
COc1cc(/C=C2/C(=N)N3C(c4ccccc4)=CSC3=NC2=O)ccc1OCC(=O)O,37,6,4,-53,·,11
SMILES,Mcl1 Noxa PPI,14-3-3 Bad inh,eIF4E 4G PPI,NCF1 inh,Mcl-1 Bim block,Mcl1 Bid PPI
COc1cc(O)c(/C=N/NC(=O)c2ccncc2)c(OC)c1[N+](=O)[O-],53*,-17,0,-1,1,-62
Cc1ccc(C2C=NN(c3ccccc3)C2=O)cc1 (stereo not given),18,-8,-3,3,1,-45
COc1ccc(C(=O)N2c3ccccc3CC2C)cc1OC (stereo not given),74*,-7,2,-18,-3,1
Oc1ccc(/C=N/Nc2ccnc3cc(Cl)ccc23)c(O)c1,88*,66,0,-14,·,57*
CCc1nnc(NS(=O)(=O)c2ccc(NC(=S)NC(=O)/C=C/c3ccc(F)cc3)cc2)s1,61*,4,2,-33,-5,-31
CC(C)(C)c1ccc(OCC(=O)NNC(=O)CCc2ccccc2)cc1,14,0,-1,61*,-4,2
Cc1cc(C)cc(NC(=O)N2CCN(Cc3ccc4c(c3)OCO4)CC2)c1,5,3,-3,4,·,-7
O=C(O)c1ccc2ncsc2c1,56*,82*,23,-17,·,92*
O=C1CNC(=S)N1CCc1ccc(O)c(O)c1,15,4,-2,-126,·,-81
CCc1nc2n(n1)C(O)c1cc([N+](=O)[O-])ccc1S2 (stereo not given),23,8,1,-2,·,30
O=C1CC(c2ccc(F)cc2)CC2=C1C(c1ccc([N+](=O)[O-])o1)Nc1ccccc1N2 (stereo not given),12,-1,8,-1,·,-18
COc1ccc(-c2nn(-c3ccccc3)cc2C(=O)NC(=S)Nc2cc(Cl)ccc2Cl)cc1,3,4,-2,-23,·,-76
O=C1c2ccccc2-c2onc3ccc(N4CCCC4)c1c23,-7,25,34*,-229,33,-30
Cc1ccc(S(=O)(=O)NN2C(=O)/C(=C/c3cccn3C)SC2=S)cc1,54*,6,6,-89,6,-20
CCOc1ccc(CNC(=S)N/N=C\c2ccc([N+](=O)[O-])cc2)cc1,54*,11,-5,-1,-7,45
COc1cc(/C=N/NC(=O)CN2CCCCC2)ccc1OCc1ccc(Br)cc1,10,-15,0,-9,-8,-6
O=C(NCc1ccc(F)cc1)c1c2c(nc3ccccc13)CCC2,77*,11,36*,-7,-2,-55
CC(C)c1ccc(N=C2N=C(N)c3ccccc32)cc1,0,-2,1,-4,·,-6
COc1ccc2nc(C)cc(SCC(=O)Nc3c(C)cc(C)cc3C)c2c1,-4,67,9,23,2,-9
COc1ccc2nc(NC(=O)Nc3cccc4ccccc34)sc2c1,75*,-13,0,-13,0,-33
c1ccc(CSc2ccc(-c3cccnc3)nn2)cc1,19,-5,0,-6,0,-15
Cn1ncc(SCc2ccccc2)c(Cl)c1=O,14,4,1,7,·,-18
CNc1ccc(Br)cc(C(=O)/C=C/c2ccc(Cl)cc2Cl)c1=O,92*,14,5,-47,2,13
CC1(C)CC(=O)C(N=Nc2cc(Cl)c(Cl)c(Cl)c2)=C(O)C1,1,-11,-6,-6,42*,-34

# High-throughput results deposited in PubChem BioAssay by several laboratories.
